FMDV antiviral: High Throughput Screening for Foot and Mouth Disease Virus Antivirals; FMDV antiviral cell-based qHTS; Potency, µM (series often up to 57.9 µM), inactives show at the top dose activity change, negative = inhibition, usual class: inhibitors; actives 1.2% (n = 410,000); AID 1159524, 2015; calls by dose curve; tested in HEK293T cells; further: read-out not given here; potency means the concentration at half of the fitted maximal effect; nearly all actives have a fitted effect of over 45% in size
Marburg entry inh: qHTS for inhibitors of binding or entry into cells for Marburg Virus; Marburg virus pseudotyped entry inhibition, cell reporter; actives 1.8% (n = 300,000); Potency, µM (series often up to 37.8 µM), inactives show at the top dose activity change, negative = inhibition, hits mostly inhibitors; calls by dose curve; tested in HEK293 cells; further: potency means the concentration at half of the fitted maximal effect
HCMV inh: qHTS Assay for inhibitors of the human cytomegalovirus (HCMV); HFF cells, HCMV-luciferase reporter, 72 h; stronger effect = lower value; actives 4.5% (n = 410,000); activity change, negative = inhibition, % at 57.5 µM; in the data active means activity change below about -60%; inconclusive means no clear call, values can overlap the other calls; inactive means above about -39%
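Two compound doses tested in HFFs infected with HCMV-luciferase, MOI 1 PFU/cell, 72 h at 37C. Lysate luminescence read with OneGlo; data normalized against buffer-only and 10uM Salinomycin inhibitor controls.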
LASV entry inh: qHTS for Inhibitors of binding or entry into cells for Lassa Virus; Potency, µM (series often up to 37.9 µM), without a hit: at the top dose activity change, negative = inhibition, most hits filed as inhibitors; Lassa virus pseudotype entry inhibition, cell reporter; actives 1.2% (n = 300,000); calls by dose curve; tested in HEK293 cells; further: potency means the concentration at half of the fitted maximal effect; nearly all actives have a fitted effect of over 50% in size
Vaccinia Venus: qHTS for Stage-Specific Inhibitors of Vaccinia Orthopoxvirus: Venus Reporter Primary qHTS. Vaccinia virus Venus reporter expression, fluorescence. Potency, µM (highest dose often 36.5 µM), inactives show at the top dose activity change, negative = inhibition, most hits filed as inhibitors. actives 0.46% (n = 330,000); calls by dose curve; tested in A549 cells; further: potency means the concentration at half of the fitted maximal effect; nearly all actives have a fitted effect of over 30% in size
Vaccinia mCherry: qHTS for Stage-Specific Inhibitors of Vaccinia Orthopoxvirus: mCherry Reporter Primary qHTS | Vaccinia virus mCherry reporter infection, fluorescence | Potency, µM (highest dose often 36.5 µM), for the others: at the highest dose activity change, negative = inhibition, usual class: inhibitors | actives 0.63% (n = 310,000); calls by dose curve; tested in A549 cells; further: potency means the concentration at half of the fitted maximal effect; nearly all actives have a fitted effect of over 35% in size
Numbers without * were called inactive; i = inactive; ? = inconclusive; · = not tested or not shown; + = active, no number; ! = a repeat was not active; [ ] = another dose, or the depositor's remark. Rows were chosen to be rich in hits. Some 6.5% of all compounds tested hit in one or more screens of this group. On the % scale 0 is the no-effect control and ±100 the full control effect.

SMILES	FMDV antiviral	Marburg entry inh	HCMV inh	LASV entry inh	Vaccinia Venus	Vaccinia mCherry
Cc1cccc(NC(c2ccc(O)cc2)c2ccc3ccc(C)nc3c2O)n1 (centres undefined)	-13%	-2%	-36	21µM*	·	·
Cc1cccc(C)c1NC(=O)C(c1ccccc1OC(F)(F)F)N1CCN(C)CC1 (centres undefined)	-15%	·	-62*	·	?	-25%
CCOc1ccccc1CNC(=O)c1ccc(Cn2c(SCc3ccccc3)nc3cccnc32)cc1	4%	12%[46.1 µM]	-18	·	-15%	-8%
Cn1c(NC(=O)c2cccc(Cn3cc(Cl)cn3)c2)nc2ccccc21	19%	-7%	29	?	-22%	?
CC(=O)N(C)C[C@@H]1Oc2cc(Br)ccc2S(=O)(=O)N([C@H](C)CO)C[C@@H]1C	·	·	2	·	·	·
Cc1cccn2c(=O)c(C=NCc3ccco3)c(Nc3ccc(SC(F)F)cc3)nc12	-22%	?	-3	9.2µM*	·	·
CCN(C(=O)c1cc2c(=O)[nH]c3ccc(C)cc3c2s1)c1ccc(F)cc1	-16%	·	?	·	·	·
CCOc1ccc(NC(=O)c2nn(C)cc2Br)cc1	67%	?	66	22%	-6%	i
Cc1nc2scc(C)n2c(=O)c1S(=O)(=O)Nc1ccc(N2CCN(S(C)(=O)=O)CC2)cc1	?	?	-83*!	-17%[46.1 µM]	-19%	-23%
Cc1cccc(N2CCN(C(=O)C3CCN(c4ncnc5c4nc4n5CCCCC4)CC3)CC2)c1C	20µM*	·	-77*!	?	?	-26%
Cn1nnnc1Sc1ncnc2scc(-c3ccc(C(F)(F)F)cc3)c12	11µM*	·	-99*	·	·	·
Cc1cc(OCC(=O)Nc2ccncc2)ccc1Br	?	0%	-90*	1%	?	·
Cc1ccc(-c2ccccc2[C@@H]2C[C@H]3CN(C)C(=O)[C@]34CCCN24)o1	-11%	8%[46.1 µM]	40	-14%	-12%	-19%
C=CCNC(=S)NNC(=O)c1cccnc1	-18%	19%[14.2 µM]	5	5%	-3%	i
N=c1c(C(=O)NCc2ccccc2)cc2c(=O)n3ccccc3nc2n1CCCN1CCOCC1	-3%	?	-5	-3%	-1%	-13%
Cc1ccc(NC(=O)Cn2c(-c3ccc(F)cc3)cnc2SCC(=O)Nc2c(C)cccc2C)cc1	-20%	?	-78*	?	-3%	1%
O=C1c2ccc(-c3nc4ccccc4o3)cc2C(=O)N1Cc1ccccc1	4%	12%	-105*	-1%	-9%	-7%
OC(c1ccccc1)(c1ccccc1)C1CCN(CCCOc2ccc(F)cc2)CC1	-20%	·	-10	·	?	?
Fc1ccc(-[n+]2nc(Nc3ccccc3)sc2-c2c3ccccc3cc3ccccc23)cc1	40µM*	·	-98*	·	?	-13%
CC(C)Cn1c(/C=N/Nc2nc3ccccc3[nH]2)nc2ccccc21	25µM*	?	-97*	?	?	?
N#CC1=C(N)NC(SCc2ccc(Br)cc2)=C(C#N)C12CCCCC2	-15%	·	24	·	·	·
Cc1ccc(S(=O)(=O)c2cnc(SCC(=O)Nc3ccccc3C(F)(F)F)[nH]c2=O)cc1C	-10%	0%[46.1 µM]	15	·	10%	5%
c1ccc(-c2csc3ncnc(NCC4COc5ccccc5O4)c23)cc1 (centres undefined)	28µM*	2.2µM*	-88*	?	?	?
CC(=O)N(Cc1cc(=O)[nH]c2ccccc12)c1ccccc1C	-10%	?	-2	?	-7%	-9%
CC1(C)CC(N2CCCC2)=CC(=[N+]2CCCC2)C1	?	2.1µM*	-94*	?	·	·
O=[N+]([O-])c1nccn1CC(O)CCN1CCOCC1 (centres undefined)	·	·	59	·	·	·
CCN1CCN(C(=O)c2cnn(-c3ccc(F)cc3F)c2C2CCN(C(=O)OC(C)(C)C)CC2)CC1	-7%	·	+	-23%[46.1 µM]	-14%	-12%
CC(=O)Nc1cccc(C(=O)/C=C/c2ccc(/C=C/C(=O)c3cccc(NC(C)=O)c3)cc2)c1	·	·	-88*	·	·	·

Assay outcomes as filed in PubChem BioAssay.
